The record followed here is PubChem BioAssay.

Inconclusive results are not listed. For some assays here: Results with a measured potency or affinity are listed apart. Active and inactive are the calls of the source. Unless noted, the limit is not given here; nearly all actives have AC50 up to about 30 µM.

Assay [1] in a line: restoration of touch response, mutant HTT neurons – whole organism, C. elegans mechanosensory neurons, N-terminal huntingtin (AID 1599). The following applies: C. elegans polyQ-huntingtin mechanosensory neurons, stronger effect = higher value.
Assay [2] in a line: polyglutamine aggregate formation blockers (AID 1604). The note with it: polyglutamine-induced protein aggregation inhibition assay; stronger effect = higher value; tested at 2.5 µM.
Assay [3] can be described thus: glutamate transport activators, MN-1 cells, MN-1 cell line (AID 1612).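 Also: tested at 1 µM final; 0% = mean of DMSO vehicle wells on each plate; positive means more glutamate uptake than control and negative means less.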 The note with it: MN-1 motor neuron cells, stronger effect = higher value.
Assay [4] can be described thus: GFP-Q80 aggregate reduction, neuronal-like cells, cell-based, NGF-treated PC12, GFPQ80 (AID 1614).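 Also: lower means fewer inclusions and 0 means no inclusions at all.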 The following applies: PC12 NGF-treated GFP-polyQ80 inclusion reduction.
A short description of assay [5]: 75Q-TubH aggregate inhibition, S. cerevisiae, yeast (AID 1616). The following applies: S. cerevisiae 75Q-TubH polyglutamine aggregation suppression; stronger effect = higher value.
A short description of assay [6]: viability loss in pontine glioma line – cell-based, SU-DIPG-IV, MIPE4.0, CellTiter-Glo, qHTS, dose response (AID 1347063).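 Also: compound exposure lasted 48 hours before the viability readout.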 The note with it: CellTiter-Glo ATP luminescence. On the technique in general: Cellular ATP, detected with luciferase, serves as a proxy for viable cell number.
Assay [7] concerns Hepatitis C virus NS3 helicase. Kind of assay: blockers of NS3h binding to ssDNA – biochemical, fluorescence polarization, LOPAC1280 library, primary screen (AID 687035; in the data active = inhibition above about 37%). The following applies: Purified HCV NS3 helicase, Cy5-dT15 ssDNA binding fluorescence polarization; stronger effect = higher value; concentration not given here.
A short description of assay [8]: compounds altering Cy5-DNA-NS3h complex signal – biochemical, LOPAC1280, artefact control for HCV NS3 helicase inhibitor project (AID 687037; call rule not given here). The note with it: Cy5-DNA-NS3h complex fluorescence interference counterscreen.
A short description of assay [9]: blockers of cellular phospholipid synthesis – cell-based, LOPAC library, screen 4, primary screen (AID 1347384; call rule not given here). The following applies: animal cells, phospholipid biosynthesis inhibition screen; at 10 µM.

Consider `O=c1ccn([C@@H]2O[C@H](COP(=O)(O)OP(=O)(O)OP(=O)(O)O)[C@@H](O)[C@H]2O)c(=O)[nH]1`, for which the rescue above control in assay [1] was determined as 2.48. In [2], the inhibition of aggregation was 60.6%. Besides, the glutamate uptake change in assay [3] stood at 11.8%. The molecule further registered an inclusion score in [4] of 2. Also, the aggregation suppression score in assay [5] amounted to 1.14.

Molecule `C[N+]1(C)C2CC(OC(=O)[C@@H](CO)c3ccccc3)CC1C1OC12` (some centres undefined) returned a rescue above control in assay [1] of -0.68. Moreover, the inhibition of aggregation in [2] amounted to 47.9%. Moreover, the glutamate uptake change in assay [3] was -7.1%. Also, the inclusion score in [4] came to 2. Moreover, in [5], the aggregation suppression score was 1.44.

The molecule `CC1(C)C2CC[C@]3(C)C(C(=O)C=C4[C@H]5C[C@@](C)(C(=O)O)CC[C@]5(C)CC[C@]43C)[C@@]2(C)CC[C@@H]1O` (some centres undefined) came in with a rescue above control in [1] of 0.7. The inhibition of aggregation in assay [2] was determined as 25.5%. In addition, the glutamate uptake change in [3] was -60.4%. Also, the inclusion score in [4] came out at 2. In assay [5], this molecule displayed an aggregation suppression score of 0.949.

Take `C=C(C)[C@H]1CC=C(C(=O)O)CC1`: the rescue above control in [1] is -1.74. Also, the inhibition of aggregation in assay [2] is -3.17%. Moreover, the glutamate uptake change in [3] was -7.46%. The inclusion score in [4] turned out to be 2. In assay [5], this molecule had an aggregation suppression score of 0.107.

In turn, `COC1=CC(C)[C@@H]2C[C@H]3OC(=O)C[C@H]4C(C)=C(OC)C(=O)C([C@@]34C)[C@@]2(C)C1=O` (some centres undefined) displayed a rescue above control in assay [1] of -7.37. The inhibition of aggregation in assay [2] was -1.96%. Also, in assay [3], the glutamate uptake change came out at 12.8%. This molecule also gave an inclusion score in assay [4] of 2. This molecule came in with an aggregation suppression score in assay [5] of 1.57.

With `O=C1C(Cl)=C(NCCN2CCOCC2)C(=O)c2ncccc21`, the AC50 (commonly the concentration at which the activity in the assay is half-maximal) in assay [6] was 4.69 µM (active).

With `COc1ccc(-c2cc(=O)c3c(O)cc(O[C@@H]4O[C@H](CO[C@H]5O[C@H](C)[C@@H](O)[C@H](O)[C@@H]5O)[C@@H](O)[C@H](O)[C@H]4O)cc3o2)cc1O`, the rescue above control in assay [1] was -9.51. Besides, the inhibition of aggregation in [2] was 75%. Also, the glutamate uptake change in [3] is 6.61%. The molecule further showed an inclusion score in [4] of 2. Moreover, the aggregation suppression score in assay [5] came to 1.82.

Consider `CCCC(=O)Nc1ncnc2c1ncn2C1O[C@@H]2COP(=O)(O)O[C@H]2[C@H]1OC(=O)CCC` (some centres undefined), for which the rescue above control in [1] is 1.51. In assay [2], the inhibition of aggregation turned out to be 77.8%. The glutamate uptake change in assay [3] was 4.01%. This molecule also yielded an inclusion score in assay [4] of 2. Further, the aggregation suppression score in [5] was determined as 1.79.

Take `COc1ccc([C@@H]2CC(=O)c3c(O)cc(O[C@@H]4O[C@H](CO[C@H]5O[C@@H](C)[C@H](O)[C@@H](O)[C@H]5O)[C@@H](O)[C@H](O)[C@H]4O)cc3O2)cc1O`: in [1], the rescue above control is -5.33. For the same molecule, the inhibition of aggregation in [2] is 83.3%. Also, in assay [3], the glutamate uptake change was 7.48%. The same molecule showed an inclusion score in [4] of 2. In assay [5], the aggregation suppression score was 1.41.

Turning to `CC(=O)[C@@]1(O)CCC2C3C=C(Cl)C4=CC(=O)[C@@H]5CC5[C@]4(C)C3CC[C@@]21C` (some centres undefined), the rescue above control in assay [1] was 12.8. Moreover, in assay [2], the inhibition of aggregation came to 9.8%. Further, the glutamate uptake change in [3] is -5.81%. For the same molecule, the inclusion score in assay [4] stood at 2. The aggregation suppression score in assay [5] is 0.681.

As for `Nc1ccn(C2O[C@H](CO)[C@@H](O)[C@H]2O)c(=O)n1` (some centres undefined), the rescue above control in [1] was -6.6. The inhibition of aggregation in assay [2] was determined as 63.9%. For the same molecule, the glutamate uptake change in assay [3] came out at 6.93%. This molecule gave an inclusion score in [4] of 2. The aggregation suppression score in [5] worked out at 1.06.

For the molecule `CC(=O)N[C@@H]1[C@@H](C(O)[C@H](O)CO)O[C@](O)(C(=O)O)C[C@@H]1O` (some centres undefined), the rescue above control in assay [1] was -7.75. In addition, the inhibition of aggregation in [2] was -20.4%. Besides, the glutamate uptake change in assay [3] was 11.8%. Besides, the inclusion score in [4] is 2. Also, in assay [5], the aggregation suppression score stood at 0.464.

On to `CC(=O)O[C@@H]1CC2C(C)(C)C(=O)C=C[C@]2(C)C2CC[C@@]3(C)[C@H](c4ccoc4)OC(=O)[C@H]4O[C@]43[C@@]21C` (some centres undefined), for which the rescue above control in [1] is -3.01. Moreover, in assay [2], the inhibition of aggregation worked out at 36%. For the same molecule, the glutamate uptake change in assay [3] is -11.6%. Further, the inclusion score in assay [4] was determined as 2. For the same molecule, the aggregation suppression score in assay [5] came out at 0.57.

For the molecule `CC(=O)OCC(=O)[C@@]1(O)[C@H](C)CC2C3CCC4=CC(=O)C=C[C@]4(C)[C@@]3(F)[C@@H](O)C[C@@]21C` (some centres undefined), the rescue above control in assay [1] was 1.81. Moreover, the inhibition of aggregation in assay [2] was found to be 69.4%. Also, in [3], the glutamate uptake change was found to be 20.3%. This molecule also showed an inclusion score in assay [4] of 2. This molecule also showed an aggregation suppression score in assay [5] of 1.32.

`CC(C)Oc1ccc2c(=O)cc(-c3ccccc3)oc2c1` registered a rescue above control in assay [1] of 6.51. Moreover, in assay [2], the inhibition of aggregation worked out at 12.7%. Moreover, the glutamate uptake change in [3] is -13.2%. This molecule also yielded an inclusion score in assay [4] of 2. The aggregation suppression score in assay [5] was found to be 0.599.

In the case of `CC1(C)C2CC[C@]3(C)C(C(=O)C=C4[C@@H]5C[C@@](C)(C(=O)O)CC[C@]5(C)CC[C@]43C)[C@@]2(C)CC[C@@H]1O` (some centres undefined), the rescue above control in [1] was 12. Also, in assay [2], the inhibition of aggregation is 25.7%. The glutamate uptake change in [3] is -84.4%. The molecule also showed an aggregation suppression score in assay [5] of 1.4.

Take `NC[C@H]1O[C@H](O[C@H]2C(O[C@@H]3O[C@H](CO)[C@@H](O)[C@H]3O)[C@@H](O)[C@H](N)C[C@@H]2N)[C@H](N)[C@@H](O)[C@@H]1O` (some centres undefined): the rescue above control in [1] is -3.87. Further, the inhibition of aggregation in [2] was 51%. In addition, the glutamate uptake change in [3] is -16.8%. Further, in assay [4], the inclusion score is 2. For the same molecule, in [5], the aggregation suppression score came out at 0.969.

As to `CCN(c1ccccc1)c1cc(NC)[n+](C)c(C)n1`, the outcome in assay [6] was inactive.

The molecule `C1CCN2C[C@H]3C[C@H](CN4CCCC[C@@H]34)[C@H]2C1` showed a rescue above control in [1] of -2.03. In addition, the inhibition of aggregation in [2] stood at 26.9%. Also, the glutamate uptake change in assay [3] was found to be 8.14%. In assay [4], this molecule showed an inclusion score of 2. For the same molecule, in [5], the aggregation suppression score is 1.49.

Regarding `NC(COCc1ccccc1)C(=O)O` (centres undefined), the rescue above control in assay [1] is 1.64. In addition, in [2], the inhibition of aggregation is 85.8%. The glutamate uptake change in [3] was 3.63%. This molecule gave an inclusion score in assay [4] of 2. In assay [5], this molecule yielded an aggregation suppression score of 1.4.

For `NC(=O)Nc1sc(-c2ccc(F)cc2)cc1C(N)=O`, the AC50 in assay [6] was 1.05 µM (active).

In the case of `CC(C)[C@H](CO)Nc1nc(Nc2cccc(Cl)c2)c2ncn(C(C)C)c2n1`, in assay [6], the AC50 was 14.8 µM (active).

As for `CC1=C2C(=CO[C@H](C)[C@H]2C)C(=O)C(C(=O)O)=C1O`, in assay [2], the inhibition of aggregation was 68.3%. In assay [3], the glutamate uptake change was determined as 33.3%. In addition, in assay [4], the inclusion score was 2. The molecule further registered an aggregation suppression score in assay [5] of 0.187.

In assay [1], `CC(=O)Oc1ccc2c(c1)CCC1C2CC[C@@]2(C)C1CC[C@@H]2OC(C)=O` (some centres undefined) registered a rescue above control of 6.23. In [2], the inhibition of aggregation is 65.2%. Further, the glutamate uptake change in [3] was -3%. This molecule also registered an aggregation suppression score in assay [5] of 0.34.

Molecule `COC(=O)C(N)CS` (centres undefined) had a rescue above control in assay [1] of -5.25. Besides, in assay [2], the inhibition of aggregation was 74.2%. Also, the glutamate uptake change in assay [3] is 10.6%. Also, the inclusion score in assay [4] was found to be 2. In addition, the aggregation suppression score in [5] worked out at 1.19.

In turn, `CC(C)(C)NC[C@@H](O)COc1nsnc1N1CCOCC1` yielded a rescue above control in assay [1] of -14.1. Besides, the inhibition of aggregation in [2] is -23.4%. In addition, in assay [3], the glutamate uptake change stood at 14.7%. In [4], this molecule had an inclusion score of 2. The aggregation suppression score in [5] is 1.29.

Regarding `NC(Cc1ccc(F)cc1)C(=O)O` (centres undefined), the rescue above control in assay [1] was determined as 3.95. Moreover, the inhibition of aggregation in [2] came out at 75%. The glutamate uptake change in assay [3] was 15.5%. Also, the inclusion score in assay [4] was found to be 2. This molecule displayed an aggregation suppression score in assay [5] of 1.47.

In turn, `CC1CCC2(OC1)OC1CC3C4CC[C@H]5C[C@@H](O)CC[C@]5(C)C4CC(=O)[C@]3(C)C1C2C` (some centres undefined) showed a rescue above control in [1] of -2.31. Moreover, the inhibition of aggregation in assay [2] turned out to be 27.8%. For the same molecule, the glutamate uptake change in [3] is 2.67%. In assay [4], this molecule had an inclusion score of 2. This molecule registered an aggregation suppression score in assay [5] of 1.27.

For `CC(C)CC(NC(=O)CCN)C(=O)O` (centres undefined), the rescue above control in assay [1] worked out at 6.33. Further, the inhibition of aggregation in assay [2] is 57.6%. For the same molecule, in assay [3], the glutamate uptake change amounted to 14.1%. The same molecule registered an inclusion score in assay [4] of 2. This molecule also yielded an aggregation suppression score in assay [5] of 1.32.

For the molecule `CC[C@H](C)C(=O)O[C@H]1CCC=C2C=C[C@H](C)C(CCC3C[C@@H](O)CC(=O)O3)[C@H]21` (some centres undefined), the rescue above control in assay [1] is -3.11. The inhibition of aggregation in assay [2] is 31.8%. For the same molecule, the glutamate uptake change in [3] amounted to 12.1%. Also, the aggregation suppression score in assay [5] was 0.746.

With `Oc1ccc2ccccc2c1SSc1c(O)ccc2ccccc12`, in assay [7], the inhibition (in general, the share of the control response that was lost under treatment) is 3% (inactive). For the same molecule, in assay [8], the fluorescence ratio (interference) is 1 (inactive). In addition, the half-maximal activity concentration (AC50) in assay [6] was 18.7 µM (active). Also, the molecule was classed as inactive in [9].
